Data on five molecules can be found in PubChem BioAssay.

The term viability denotes a read-out of living cells in per cent, often relative to untreated cells.

“And” between values parts separate entries of the source, which are not always exact repeats. Equal entries are not always repeated. Some compounds were tested as several samples or in several runs, with calls that do not always agree. The source made the active and inactive calls.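 Rule for the calls: active = normalized viability below 100% at a tested concentration; inactive = the rest.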

One assay can be described thus: ovarian cancer cell viability with rucaparib, profiling panel, oncology-focused library, rucaparib conditional (AID 1508598). The conditions noted are these: patient-derived ovarian cancer cells, CellTiter-Glo viability, 144 h; at 0.00488 µM; OCI-P5x cells; with rucaparib 20 µM; stronger effect = lower value; 100% = cells with rucaparib alone.
`S=c1nc[nH]c2nc[nH]c12`: the viability was 99.6% (active).

As for `CC1=C(/C=C/C(C)=C/C=C/C(C)=C/C(=O)O)C(C)(C)CCC1`, the viability was 108% (inactive).

As for `O=c1[nH]cnc2[nH]ncc12`, the viability is 98.6% (active).

Consider `O=C1c2c(O)ccc(O)c2C(=O)c2c(NCCNCCO)ccc(NCCNCCO)c21`, for which the viability is 97.7% (active) and 84.3% (active).

Turning to `CC(C)C(=O)Nc1ccc([N+](=O)[O-])c(C(F)(F)F)c1`, the viability is 107% (inactive).

Still in this assay, the particulars now being: patient-derived ovarian cancer cells, CellTiter-Glo viability, 144 h; at 0.00488 µM; OCI-P5x cells; without rucaparib; stronger effect = lower value.
Turning to `S=c1nc[nH]c2nc[nH]c12`, the viability was 90.4% (active).

On to `CC1=C(/C=C/C(C)=C/C=C/C(C)=C/C(=O)O)C(C)(C)CCC1`, for which the viability is 120% (inactive).

In the case of `O=c1[nH]cnc2[nH]ncc12`, the viability was 111% (inactive).

Regarding `O=C1c2c(O)ccc(O)c2C(=O)c2c(NCCNCCO)ccc(NCCNCCO)c21`, the viability is 107% (inactive) and 84.4% (active).

On to `CC(C)C(=O)Nc1ccc([N+](=O)[O-])c(C(F)(F)F)c1`, for which the viability was 106% (inactive).

Still in this assay, the particulars now being: patient-derived ovarian cancer cells, CellTiter-Glo viability, 144 h; at 0.0195 µM; OCI-C5x cells; with rucaparib 10 µM; stronger effect = lower value; 100% = cells with rucaparib alone.
In the case of `S=c1nc[nH]c2nc[nH]c12`, the viability was 104% (inactive).

As for `CC1=C(/C=C/C(C)=C/C=C/C(C)=C/C(=O)O)C(C)(C)CCC1`, the viability is 106% (inactive).

In the case of `O=c1[nH]cnc2[nH]ncc12`, the viability is 114% (inactive).

With `O=C1c2c(O)ccc(O)c2C(=O)c2c(NCCNCCO)ccc(NCCNCCO)c21`, the viability was 83.6% (active) and 77% (active).

Turning to `CC(C)C(=O)Nc1ccc([N+](=O)[O-])c(C(F)(F)F)c1`, the viability was 114% (inactive).

Staying with this assay, now noted: patient-derived ovarian cancer cells, CellTiter-Glo viability, 144 h; at 0.0195 µM; OCI-C5x cells; without rucaparib; stronger effect = lower value.
`S=c1nc[nH]c2nc[nH]c12`: the viability is 109% (inactive).

For the molecule `CC1=C(/C=C/C(C)=C/C=C/C(C)=C/C(=O)O)C(C)(C)CCC1`, the viability was 111% (inactive).

On to `O=c1[nH]cnc2[nH]ncc12`, for which the viability was 121% (inactive).

As to `O=C1c2c(O)ccc(O)c2C(=O)c2c(NCCNCCO)ccc(NCCNCCO)c21`, the viability was 87.9% (active) and 74.9% (active).

Turning to `CC(C)C(=O)Nc1ccc([N+](=O)[O-])c(C(F)(F)F)c1`, the viability was 118% (inactive).

Staying with this assay, now noted: patient-derived ovarian cancer cells, CellTiter-Glo viability, 144 h; at 0.0195 µM; OCI-P5x cells; with rucaparib 20 µM; stronger effect = lower value; 100% = cells with rucaparib alone.
In the case of `S=c1nc[nH]c2nc[nH]c12`, the viability is 94.9% (active).

`CC1=C(/C=C/C(C)=C/C=C/C(C)=C/C(=O)O)C(C)(C)CCC1`: the viability is 104% (inactive).

With `O=c1[nH]cnc2[nH]ncc12`, the viability is 104% (inactive).

As for `O=C1c2c(O)ccc(O)c2C(=O)c2c(NCCNCCO)ccc(NCCNCCO)c21`, the viability is 86.2% (active) and 68.2% (active).

On to `CC(C)C(=O)Nc1ccc([N+](=O)[O-])c(C(F)(F)F)c1`, for which the viability is 104% (inactive).

The same assay, now with this note: patient-derived ovarian cancer cells, CellTiter-Glo viability, 144 h; at 0.0195 µM; OCI-P5x cells; without rucaparib; stronger effect = lower value.
With `S=c1nc[nH]c2nc[nH]c12`, the viability was 84.4% (active).

In the case of `CC1=C(/C=C/C(C)=C/C=C/C(C)=C/C(=O)O)C(C)(C)CCC1`, the viability is 115% (inactive).

Turning to `O=c1[nH]cnc2[nH]ncc12`, the viability was 114% (inactive).

For `O=C1c2c(O)ccc(O)c2C(=O)c2c(NCCNCCO)ccc(NCCNCCO)c21`, the viability is 74.8% (active) and 44.3% (active).

With `CC(C)C(=O)Nc1ccc([N+](=O)[O-])c(C(F)(F)F)c1`, the viability was 105% (inactive).

Still in this assay, the particulars now being: patient-derived ovarian cancer cells, CellTiter-Glo viability, 144 h; at 0.0781 µM; OCI-C5x cells; with rucaparib 10 µM; stronger effect = lower value; 100% = cells with rucaparib alone.
On to `S=c1nc[nH]c2nc[nH]c12`, for which the viability was 123% (inactive).

As to `CC1=C(/C=C/C(C)=C/C=C/C(C)=C/C(=O)O)C(C)(C)CCC1`, the viability was 103% (inactive).

As to `O=c1[nH]cnc2[nH]ncc12`, the viability was 117% (inactive).

For the molecule `O=C1c2c(O)ccc(O)c2C(=O)c2c(NCCNCCO)ccc(NCCNCCO)c21`, the viability was 89.4% (active) and 82.8% (active).

Take `CC(C)C(=O)Nc1ccc([N+](=O)[O-])c(C(F)(F)F)c1`: the viability was 112% (inactive).

The assay is the same for the next values; noted with them: patient-derived ovarian cancer cells, CellTiter-Glo viability, 144 h; at 0.0781 µM; OCI-C5x cells; without rucaparib; stronger effect = lower value.
Regarding `S=c1nc[nH]c2nc[nH]c12`, the viability was 95.4% (active).

In the case of `CC1=C(/C=C/C(C)=C/C=C/C(C)=C/C(=O)O)C(C)(C)CCC1`, the viability is 122% (inactive).

With `O=c1[nH]cnc2[nH]ncc12`, the viability was 124% (inactive).

Take `O=C1c2c(O)ccc(O)c2C(=O)c2c(NCCNCCO)ccc(NCCNCCO)c21`: the viability was 78.8% (active) and 86.1% (active).

Turning to `CC(C)C(=O)Nc1ccc([N+](=O)[O-])c(C(F)(F)F)c1`, the viability is 116% (inactive).

The assay is the same for the next values; noted with them: patient-derived ovarian cancer cells, CellTiter-Glo viability, 144 h; at 0.0781 µM; OCI-P5x cells; with rucaparib 20 µM; stronger effect = lower value; 100% = cells with rucaparib alone.
`S=c1nc[nH]c2nc[nH]c12`: the viability was 90.4% (active).

With `CC1=C(/C=C/C(C)=C/C=C/C(C)=C/C(=O)O)C(C)(C)CCC1`, the viability is 101% (inactive).

For `O=c1[nH]cnc2[nH]ncc12`, the viability is 99.6% (active).

Regarding `O=C1c2c(O)ccc(O)c2C(=O)c2c(NCCNCCO)ccc(NCCNCCO)c21`, the viability was 52.6% (active) and 49.6% (active).

Regarding `CC(C)C(=O)Nc1ccc([N+](=O)[O-])c(C(F)(F)F)c1`, the viability is 103% (inactive).

Staying with this assay, now noted: patient-derived ovarian cancer cells, CellTiter-Glo viability, 144 h; at 0.0781 µM; OCI-P5x cells; without rucaparib; stronger effect = lower value.
For `S=c1nc[nH]c2nc[nH]c12`, the viability is 87.6% (active).

`CC1=C(/C=C/C(C)=C/C=C/C(C)=C/C(=O)O)C(C)(C)CCC1`: the viability was 115% (inactive).

`O=c1[nH]cnc2[nH]ncc12`: the viability was 105% (inactive).

Take `O=C1c2c(O)ccc(O)c2C(=O)c2c(NCCNCCO)ccc(NCCNCCO)c21`: the viability was 27.2% (active) and 21.5% (active).

For `CC(C)C(=O)Nc1ccc([N+](=O)[O-])c(C(F)(F)F)c1`, the viability is 112% (inactive).

The same assay, now with this note: patient-derived ovarian cancer cells, CellTiter-Glo viability, 144 h; at 0.313 µM; OCI-C5x cells; with rucaparib 10 µM; stronger effect = lower value; 100% = cells with rucaparib alone.
On to `S=c1nc[nH]c2nc[nH]c12`, for which the viability was 106% (inactive).

For the molecule `CC1=C(/C=C/C(C)=C/C=C/C(C)=C/C(=O)O)C(C)(C)CCC1`, the viability was 103% (inactive).

For `O=c1[nH]cnc2[nH]ncc12`, the viability is 113% (inactive).

As for `O=C1c2c(O)ccc(O)c2C(=O)c2c(NCCNCCO)ccc(NCCNCCO)c21`, the viability was 76.1% (active) and 60.1% (active).

As to `CC(C)C(=O)Nc1ccc([N+](=O)[O-])c(C(F)(F)F)c1`, the viability is 109% (inactive).
